Laboratory results taken from PubChem BioAssay (EPA / NIEHS).
Where “and” joins values, the source holds several entries; their conditions need not be identical. Equal entries are not always repeated. Where a structure was tested more than once in an assay, its records may differ in their call. Calls of active or inactive are those of the source. How the source made its calls: active means hit-call score of the fitted dose curve at least 0.9, where 1 is the maximum; inactive means score below 0.9.

Columns and labels:
[1] = read-out: Interleukin-8 (IL8), CXCL8 (gene 3576); assay: BSK_BE3C_IL8: BioMAP Diversity Plus: BE3C Assay for Interleukin-8 (IL8) Biomarker Activity (AID 2284280); details: primary human bronchial epithelial cells
Method in brief: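 ELISA read-out of IL-8 in human lung bronchial epithelial primary cell cultures, 24 h post-dosing; endpoint analysed as signal increase relative to DMSO baseline.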

[2] = read-out: Epidermal growth factor receptor (EGFR), EGFR (gene 1956); assay: BSK_BE3C_EGFR: BioMAP Diversity Plus: BE3C Assay for Epidermal growth factor receptor (EGFR) Biomarker Activity (AID 2284281); details: primary human bronchial epithelial cells
Method in brief: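 Primary human lung bronchial epithelial cells; compound, 24 h; EGFR measured by ELISA; positive-direction fit vs DMSO baseline.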

KRT18 (gene 3875) = assay: BSK_BE3C_Keratin818: BioMAP Diversity Plus: BE3C Assay for Keratin 818 Biomarker Activity (AID 2284282); details: primary human bronchial epithelial cells
Method in brief: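 BE3C: human bronchial epithelial primary cells, 24 h exposure, Keratin 8/18 ELISA; DMSO = negative control/baseline; cytotoxicity by parallel SRB stain (0.1% SRB after 10% TCA fixation, 560 nm).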

[3] = read-out: Plasminogen activator inhibitor-1 (PAI1), SERPINE1 (gene 5054); assay: BSK_CASM3C_PAI1: BioMAP Diversity Plus: CASM3C Assay for Plasminogen activator inhibitor-1 (PAI1) Biomarker Activity (AID 2284284); details: primary human coronary artery smooth muscle cells;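 further: PAI-1 protein level measured by ELISA 24 h after dosing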
[4] = read-out: Monocyte Chemoattractant Protein-1 (MCP1), CCL2 (gene 6347); assay: BSK_hDFCGF_MCP1: BioMAP Diversity Plus: hDFCGF Assay for Monocyte Chemoattractant Protein-1 (MCP1) Biomarker Activity (AID 2284285); details: primary human foreskin fibroblasts
Method in brief: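 Human foreskin fibroblasts (hDFCGF system) were exposed to compound and secreted MCP-1 was measured by ELISA after 24 hours. Activity was fitted relative to DMSO. Cytotoxicity was checked by SRB total-protein staining in parallel cultures.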

CD40, CD40 (gene 958) = assay: BSK_IMphg_CD40: BioMAP Diversity Plus: IMphg Assay for CD40 Biomarker Activity (AID 2284288); details: primary human endothelial cells with macrophages
Method in brief: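 Venular endothelial cells co-cultured with macrophages (human primary), CD40 measured by ELISA 24 h after dosing. Positive-direction fit vs DMSO baseline; cytotoxicity tracked by SRB total-protein staining in parallel cultures.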

[5] = read-out: TIMP metallopeptidase inhibitor 2 (TIMP2), TIMP2 (gene 7077); assay: BSK_hDFCGF_TIMP2: BioMAP Diversity Plus: hDFCGF Assay for TIMP metallopeptidase inhibitor 2 (TIMP2) Biomarker Activity (AID 2284289); details: primary human foreskin fibroblasts
Method in brief: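 Primary human foreskin fibroblasts in the hDFCGF system, dosed for 24 h; TIMP-2 level measured by ELISA, fitted in the positive direction against DMSO; cytotoxicity checked in parallel by sulforhodamine B total protein staining.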

[6] = read-out: E-selectin (Homo sapiens) (UniProt P16581); assay: BSK_IMphg_ESelectin: BioMAP Diversity Plus: IMphg Assay for Eselectin Biomarker Activity (AID 2284291); details: primary human endothelial cells with macrophages
Method in brief: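 Human venular endothelial cell–macrophage co-culture, E-selectin measured by ELISA 24 h after chemical dosing. Signal fitted in the positive direction against DMSO as negative control and baseline.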

[7] = BSK_IMphg_SRB: Viability Assessment in the BioMAP Diversity Plus: IMphg Assay (AID 2284292); details: primary human endothelial cells with macrophages;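 further: measured one day after compound addition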
Method in brief: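 Human venular endothelial cells with macrophages, 24 h after chemical dosing; total protein by 0.1% SRB staining after 10% TCA fixation, read at 560 nm. Positive-direction fitting versus DMSO baseline.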

[8] = read-out: Macrophage colony-stimulating factor (MCSF), CSF1 (gene 1435); assay: BSK_IMphg_MCSF: BioMAP Diversity Plus: IMphg Assay for Macrophage colony-stimulating factor (MCSF) Biomarker Activity (AID 2284293); details: primary human endothelial cells with macrophages
Method in brief: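 Co-culture of human venular endothelial cells and macrophages, 24 hours of chemical exposure. M-CSF quantified by ELISA, with parallel SRB total-protein staining for cytotoxicity; activity fitted relative to DMSO.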

Measured: AC50

Sequence of E-selectin (Homo sapiens) (P16581 whole entry, looked up): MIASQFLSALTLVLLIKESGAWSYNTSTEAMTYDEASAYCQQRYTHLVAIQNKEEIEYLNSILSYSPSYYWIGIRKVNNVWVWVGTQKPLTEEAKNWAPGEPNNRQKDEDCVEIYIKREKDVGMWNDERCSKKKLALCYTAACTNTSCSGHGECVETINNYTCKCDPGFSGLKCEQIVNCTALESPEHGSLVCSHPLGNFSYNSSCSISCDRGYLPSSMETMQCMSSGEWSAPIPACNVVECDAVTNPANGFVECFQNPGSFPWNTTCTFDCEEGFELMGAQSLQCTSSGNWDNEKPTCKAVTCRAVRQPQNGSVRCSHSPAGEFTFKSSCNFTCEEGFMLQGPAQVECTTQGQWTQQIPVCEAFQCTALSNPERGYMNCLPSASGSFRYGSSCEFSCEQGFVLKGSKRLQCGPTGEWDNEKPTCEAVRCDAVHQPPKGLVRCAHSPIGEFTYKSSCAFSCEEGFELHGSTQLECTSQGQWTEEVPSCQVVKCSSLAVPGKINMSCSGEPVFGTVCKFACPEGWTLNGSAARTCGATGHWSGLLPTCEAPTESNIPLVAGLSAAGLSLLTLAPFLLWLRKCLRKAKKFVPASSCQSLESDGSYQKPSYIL

FC(F)=C(F)C(F)(F)C(F)(F)C(F)(F)C(F)(F)C(F)(F)C(F)(F)F
inactive: all assays above

C[Si](C)(C)C(F)(F)C(F)(F)C(F)(F)F
inactive: all assays above

O=S(=O)(O)CCC(F)(F)C(F)(F)C(F)(F)C(F)(F)C(F)(F)C(F)(F)F
inactive: all assays above

FC(F)C(F)(F)COCC1CO1 (configuration not stated)
inactive: all assays above

NCC(F)(F)C(F)(F)C(F)(F)C(F)(F)F
inactive: all assays above

FC(F)(F)COC(OCC(F)(F)F)OCC(F)(F)F
inactive: all assays above

OCCC(F)(F)C(F)(F)C(F)(F)C(F)(F)F
inactive: all assays above

O=C(Cl)C(F)(F)C(F)(F)C(F)(F)C(=O)Cl
inactive: all assays above

FC(F)(F)C(F)(F)C(F)(F)C(F)(F)C(F)(F)C(F)(F)I
active: [4] 28.2 µM
inactive: [1] | [2] | KRT18 (gene 3875) | [3] | [4] | CD40, CD40 (gene 958) | [5] | [6] | [7] | [8]

OC(O)(C(F)C(O)(O)C(F)(F)F)C(F)(F)F
active: [1] 22 µM | [5] 7.41 µM and 22.4 µM
inactive: [1] | [2] | KRT18 (gene 3875) | [3] | [4] | CD40, CD40 (gene 958) | [6] | [7] | [8]
